Assay results as given in PubChem BioAssay.
Unmarked numbers belong to inactive results. No rule for the calls is given here.

Biological target: Pantothenate synthetase (Mycobacterium tuberculosis (strain ATCC 25618 / H37Rv)) (UniProt P9WIL5)
Assay: Coupled enzyme confirmation of inhibitors against recombinant Mtb PanC (AID 375);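 also: 0% = full reaction with vehicle and 100% = no enzyme background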
Conditions: coupled enzyme assay; at 10 µM, stronger effect = higher value

Sequence of Pantothenate synthetase (Mycobacterium tuberculosis (strain ATCC 25618 / H37Rv)) (P9WIL5 whole entry, looked up): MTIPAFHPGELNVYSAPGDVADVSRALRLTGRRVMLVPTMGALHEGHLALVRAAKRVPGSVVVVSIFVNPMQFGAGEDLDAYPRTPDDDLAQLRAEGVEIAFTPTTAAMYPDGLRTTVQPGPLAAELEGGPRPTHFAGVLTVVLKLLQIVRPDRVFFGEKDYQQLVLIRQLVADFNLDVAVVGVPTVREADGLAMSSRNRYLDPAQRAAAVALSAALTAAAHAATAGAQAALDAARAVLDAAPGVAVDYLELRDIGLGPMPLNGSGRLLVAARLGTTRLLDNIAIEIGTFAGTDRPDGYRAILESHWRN

| SMILES | inhibition [%] |
| --- | --- |
| O=C(Nc1cnn(Cc2ccc(Cl)cc2Cl)c1)c1noc2c1CCCC2 | 4 |
| CCOC(=O)c1[nH]c(C)c(C(=O)Nc2ccccc2C)c1C | 0 |
| CCn1nc(NC(=O)c2cccnc2)c2cc3ccccc3nc21 | 0 |
| Cc1ccc(N2CCN(C(=O)c3ccccc3Br)CC2)c(C)c1 | 6 |
| Cc1ccc(C2=Nc3ccccc3NC(C)(c3ccc(C)o3)C2)o1 (configuration not stated) | 0 |
| Nc1nnc(-c2cn(-c3ccccc3)nc2-c2ccccc2)o1 | 0 |
| CCOC(=O)N1CCN(C(=O)C2CC(=O)N(Cc3ccc(OC)cc3)C2)CC1 (configuration not stated) | 3 |
| O=C(Nc1ccc(Cl)c(C(F)(F)F)c1)N1CCCC(O)C1 (configuration not stated) | 4 |
| O=C(CN(c1ccc(F)cc1)S(=O)(=O)c1ccc2c(c1)OCCO2)Nc1cccnc1 | 0 |
| CCOC(=O)N1CCN(C(=O)CSc2nnc(COc3ccccc3)o2)CC1 | 2 |
| O=C(NCC1CCCO1)C1CC(c2ccc(Cl)c(Cl)c2)=NO1 (configuration not stated) | 0 |
| O=S(=O)(NCC(O)COCc1ccco1)c1cccs1 (configuration not stated) | 2 |
| Cn1c(Cc2ccccc2)nnc1SCC(=O)N1CCOCC1 | 0 |
| Cc1ncc([N+](=O)[O-])n1CCO | 1 |
| O=S(=O)(c1ccc(S(=O)(=O)N(Cc2ccco2)Cc2ccccc2Cl)cc1)N1CCCC1 | 0 |
| O=C(c1ccco1)N1CCN(c2ccc(Cl)cc2)CC1 | 5 |
| CCN(CC)c1ccc(/C=N/n2nnnc2N)c(O)c1 | 6 |
| COc1nc2ccc(C)cc2cc1-c1noc(-c2cccnc2)n1 | 4 |
| COc1cc(S(=O)(=O)N2CCOCC2)ccc1NC(=O)COC(=O)c1ccccn1 | 0 |
| COc1cccc(C(=O)n2cnnc2N)c1OC | 4 |
| Cc1cc(C)n(-c2ccc(C(=O)Oc3ccc4c(c3)OCO4)cc2)n1 | 1 |
| Cc1ccc(-c2cc(C(=O)NCCN3CCOCC3)no2)cc1 | 3 |
